# Test results: PubChem BioAssay (EPA / NIEHS)
# Inconclusive results are not listed. Activity calls are given as the source filed them. How the source made its calls, unless noted: active means hit-call score of the fitted dose curve at least 0.9, where 1 is the maximum; inconclusive means response in the unintended direction; inactive means score below 0.9.
# Key:
# [1] = CCTE_Shafer_MEA_acute_LDH: CCTE's Lactate Dehydrogenase Assay for Cytotoxicity in the Neural Acute Assay, Shafer Lab (AID 2284086);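 further: active means LDH release rises above DMSO vehicle level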
# In short: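 LDH released during 40 min compound exposure of primary rat cortical cultures, quantified by absorbance at 490 nm in collected medium. Fitting direction positive versus DMSO vehicle.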
# [2] = CCTE_Shafer_MEA_acute_AB: CCTE's Alamar Blue Assay for Cytotoxicity in the Neural Acute Assay, Shafer Lab (AID 2284069);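 further: active compounds lower the viability signal compared with DMSO wells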
# In short: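 Metabolic activity in chemically exposed rat cortical neurons (MEA cultures, day 13/15 post-plating) measured via CellTiter Blue resazurin reduction, 544/590 nm fluorescence; fitted relative to DMSO, with signal loss indicating reduced viability.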
# [3] = CCTE_Shafer_MEA_dev_mutual_information_norm: CCTE's Neural Network Formation Assay for Mutual Information Normalization, Shafer Lab (AID 2284091; active means hit-call score of the fitted dose curve at least 0.9, where 1 is the maximum; inactive means score below 0.9;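 on AC50: mutual information between electrodes summarised as area under curve across four recording days; potency is for a decrease in mutual information relative to DMSO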)
# In short: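 Neurons from rat cortex were seeded at 1.5 x 10^5 cells/well onto PEI-coated MEAs in a laminin drop, then exposed to compound from day 0 for twelve days. Network recordings on four days gave mutual information, summarised by AUC relative to DMSO.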
# [4] = CCTE_Mundy_HCI_Cortical_Synap_Neur_Matur_NeuriteSpotCountPerNeuriteLength: CCTE's Synaptogenesis and Neurite Maturation Assay in rat cortical cells for Neurite Spot Count per Neurite Length, Mundy Lab (AID 2284210; active means hit-call score of the fitted dose curve at least 0.9, where 1 is the maximum; inactive means score below 0.9)
# In short: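 Read-out: synaptophysin puncta counted along MAP2-stained neurites, normalised to neurite length, by automated high-content imaging. Rat cortical cells; AraC DIV 5; chemical dosing DIV 7; termination DIV 12. DMSO baseline.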
# [5] = CCTE_Mundy_HCI_Cortical_Synap_Neur_Matur_BPCount: CCTE's Synaptogenesis and Neurite Maturation Assay in rat cortical cells for Branch Point Count, Mundy Lab (AID 2284211; active means hit-call score of the fitted dose curve at least 0.9, where 1 is the maximum; inactive means score below 0.9)
# In short: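 HCI read-out of branch points from MAP2/synaptophysin/Hoechst immunofluorescence; rat cortical cultures, AraC DIV 5, dosing DIV 7, fixed DIV 12; fit in positive direction vs DMSO baseline.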
# [6] = CCTE_Shafer_MEA_dev_LDH: CCTE's Lactate Dehydrogenase Assay for Cytotoxicity in the Neural Network Formation Assay, Shafer Lab (AID 2284068);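 further: exposure for twelve days from plating with re-dosing on DIV 5 and 9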
# In short: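 Cytotoxicity companion to network-formation recordings: rat cortical neurons received compound over 12 days of development, re-dosed at DIV 5 and 9 feeds. Viability was inferred from LDH enzyme activity relative to DMSO.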
# [7] = CCTE_Shafer_MEA_dev_AB: CCTE's Alamar Blue Assay for Cytotoxicity in the Neural Network Formation Assay, Shafer Lab (AID 2284083);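 further: twelve days of exposure from plating with re-dosing on DIV 5 and 9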
# In short: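 Fluorescent resazurin reduction serves as the viability read-out, with DMSO as negative control and baseline. Cells were primary rat cortical neurons grown on MEA plates and dosed from day 0 to day 12, treatment renewed on DIV 5 and 9.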
structure (smiles),measurement,setting,value
COc1cccc(-c2ccc(/C=C\CN3CCCCCC3)cc2Cl)c1,outcome,[1],inactive
Cn1c(=O)c2c(ncn2C)n(C)c1=O,outcome,[2],inactive
same,outcome,[3],inactive
same,outcome,[4],inactive
same,outcome,[5],inactive
CCCCCCCCCCCCc1ccccc1,outcome,[2],inactive
same,outcome,[1],inactive
CCC(C)(C)C(=O)O[C@H]1C[C@@H](C)C=C2C=C[C@H](C)[C@H](CC[C@@H]3C[C@@H](O)CC(=O)O3)[C@H]21,AC50,[6],368 nM (active)
same,AC50,[7],1750 nM (active)
same,outcome,[1],inactive
same,outcome,[3],inactive
CNCc1ccc(NC(=O)c2c[nH]c3c2C(=O)CCC3)cc1,AC50,[6],865 nM (active)
same,outcome,[7],inactive
same,AC50,[3],755 nM (active)
CCCN(C1CCN(C(=O)C2CCNCC2)CC1)[C@@H]1CCc2ccc(OC)cc2C1,outcome,[2],inactive
same,outcome,[1],inactive
Nc1nc2ncc(CNc3ccc(C(=O)N[C@@H](CCC(=O)O)C(=O)O)cc3)nc2c(=O)[nH]1,outcome,[6],inactive
same,outcome,[3],inactive
On1ccccc1=S,outcome,[2],inactive
same,outcome,[1],inactive
CC[C@H]1OC(=O)[C@H](C)[C@@H](O[C@H]2C[C@@](C)(OC)[C@@H](O)[C@H](C)O2)[C@H](C)[C@@H](O[C@@H]2O[C@H](C)C[C@H](N(C)C)[C@H]2O)[C@](C)(O)C[C@@H](C)C(=O)[C@H](C)[C@@H](O)[C@]1(C)O,outcome,[2],inactive
same,outcome,[7],inactive
same,outcome,[1],inactive
same,outcome,[3],inactive
same,outcome,[4],inactive
same,outcome,[5],inactive
CCCCCCc1ccc(O)cc1O,outcome,[1],inactive
COc1ccc(-n2nc(C(F)F)cc2-c2ccc(S(C)=O)cc2)cc1 (stereo not drawn),AC50,[6],603 nM (active)
same,outcome,[7],inactive
same,outcome,[3],inactive
Cn1cnc([N+](=O)[O-])c1Sc1ncnc2nc[nH]c12,outcome,[1],inactive
Cc1[nH]cnc1C[C@H]1CCc2c(C)c3ccccc3n2C1=O,outcome,[2],inactive
same,outcome,[1],inactive
